This passage reports inhibition results from PubChem BioAssay AID463190 (Sanford-Burnham Center for Chemical Genomics, 2010).

SMILES strings stand for the structures. About 7,300 (2.2%) of roughly 330,000 compounds were called active.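 The calls were made as follows: active = inhibition of at least 40%; inactive = the rest.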 Shown is part of a subset that was picked to be rich in actives.

A short description of the assay: growth inhibitors of tim10-1 mutant yeast, primary screen, luminescence, uHTS (AID 463190).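 Also: mutant grown at 25 °C; 0% = DMSO wells with yeast and 100% = wells holding no yeast.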 As to conditions: S. cerevisiae tim10-1 ts strain growth, BacTiter-Glo, 24 h; at 20 µM; stronger effect = higher value.
As to `COC(=O)c1cc(NC(=O)c2nn(C)c(=O)c3ccccc23)cc(C(=O)OC)c1`, the inhibition (as a rule, the change of the read-out against control, counted positive when it falls) is 13.9% (inactive). Turning to `CNC(=O)/C(C#N)=C/c1c(F)cccc1Cl`, the inhibition is 55.4% (active). The figure for `O=C(O)C1CCN(c2ccc([N+](=O)[O-])cc2[N+](=O)[O-])CC1` is 4.89% (inactive); for `CCCCSc1[nH]c(=O)c(C(=O)OCC)cc1C#N` it is -14.3% (inactive).

In the case of `N/C(Cc1ccc([N+](=O)[O-])cc1)=N\OC(=O)C1CCCCC1`, the inhibition was 61.6% (active). Turning to `COc1ccccc1-n1ccnc1SCC(=O)NC(C)(C)C`, the inhibition was 4.37% (inactive).

As for `CCC1(C)NC(=O)N(CC(=O)N2CCN(c3cccc(Cl)c3)CC2)C1=O` (centres undefined), the inhibition is 9.91% (inactive).

In the case of `Cc1ccc(-c2cn3cc([N+](=O)[O-])ccc3n2)cc1`, the inhibition is -1.69% (inactive). Turning to `O=C1c2ccccc2S(=O)(=O)N1CC(O)Cn1c2ccccc2c2ccccc21` (centres undefined), the inhibition was 60.7% (active).

For `Cn1c(Cc2cccs2)nnc1SCC(=O)Nc1ccccc1`, the inhibition is 10.8% (inactive).

Regarding `COc1ccc2nc(C)cc(Nc3cccc(C(=O)O)c3)c2c1`, the inhibition was -1.42% (inactive). In the case of `CCCn1nnc2sc3c(c2c1=O)CCC(C)C3` (centres undefined), the inhibition is 9.67% (inactive). With `CCOC(=O)Cc1csc(SCc2cc(=O)oc3cc(O)ccc23)n1`, the inhibition is 12.7% (inactive). In the case of `O=C(CC1N=C2c3ccccc3N=C(SCc3ccccc3Cl)N2C1=O)NCc1ccco1` (centres undefined), the inhibition was 24.8% (inactive). As to `O=C(NCc1ccccc1Cl)c1csc2c1CCCCC2`, the inhibition was 12.3% (inactive). As to `CCn1cc(C(=O)Nc2cc(C)ccc2C)c(=O)c2ccc(C)nc21`, the inhibition was 6.54% (inactive). For `O=C1COc2ccc(C(=O)CSc3ccc(Br)cc3)cc2N1` the value was 14% (inactive); for `Cc1[nH]n(C(N)=S)c(=O)c1N=Nc1ccc(Cl)cc1Cl`, 47.4% (active).

In the case of `COC(=O)c1c(C(=O)OC)c2n(c1C)CCS2`, the inhibition is -20.7% (inactive). For `O=C1Oc2ccccc2C(=O)/C1=C/c1ccccc1O` the value was 62.2% (active); for `O=C(N/N=C/c1cccc(OCc2ccccc2)c1)c1ccc(Br)o1`, 27.9% (inactive). With `CN(C)C(=O)c1ccc2c(c1)C1C3CCC(C3)C1C(c1ccccc1)N2` (centres undefined), the inhibition is 46% (active).

As to `O=C(NC(Cc1ccc(O)cc1)C(=O)O)/C(=C/c1ccccc1)NC(=O)c1ccccc1` (centres undefined), the inhibition is -12.7% (inactive).

Take `O=C(CN1CCN(C(=S)NC2CCCC2)CC1)Nc1ccc(Oc2ccccc2)cc1`: the inhibition was 12.6% (inactive). Consider `CCOCCCNC(=O)c1ccc(CS(=O)(=O)c2cccc(C(F)(F)F)c2)o1`, for which the inhibition is 6.36% (inactive). Turning to `O=C(CCCN1C(=O)CCC1=O)Nc1ccc(Cl)c(C(F)(F)F)c1`, the inhibition is -0.021% (inactive).

Consider `O=C(CCNS(=O)(=O)c1ccccc1C(F)(F)F)Nc1ccncc1`, for which the inhibition is -1.52% (inactive).

As for `CCOC(=O)c1c(-c2ccccc2)oc2cc(Br)c(O)cc12`, the inhibition was 48.2% (active). As for `C#CC(CCN1CCCCC1)(OC)c1ccccc1` (centres undefined), the inhibition is 7.91% (inactive). `CCCc1cc(C(=O)Nc2ccc(Cl)cn2)cs1`: the inhibition was 27.7% (inactive). For the molecule `Cc1nc(-c2ccc(Cl)cc2)sc1C(=O)CBr`, the inhibition is 50.9% (active).

In the case of `CCNC(=S)Nc1ccc(OC(F)(F)F)cc1`, the inhibition is 14.5% (inactive).

In the case of `CCn1c(Cc2ccccc2)nnc1SCc1nc2ccccc2c(=O)[nH]1`, the inhibition is 8.33% (inactive). As to `COc1ccc(/C=C2/SC(=O)N(CCCCCC(=O)Nc3ccccc3C(=O)O)C2=S)cc1`, the inhibition was 40% (active). As for `COc1ccccc1CCNC(=O)c1c(C)nn(CC(C)C)c1Cl`, the inhibition is 16.6% (inactive). Consider `COc1ccc(CNC(=O)/C(C#N)=C/c2cccc(OC)c2OC)cc1`, for which the inhibition was 63.8% (active).

Take `Cc1ccc(-n2nc(C)c(/C=N/NC(=O)c3cccs3)c2Cl)cc1`: the inhibition was -6.6% (inactive). For `O=C1C2(c3ccccc3)CN(CCCO)CC1(c1ccccc1)CN(CCCO)C2`, the inhibition is 13.9% (inactive). On to `C=CCC1(CC=C)CCCN1C(=O)CC1C(=O)NCCN1Cc1ccccc1OC` (centres undefined), for which the inhibition was 7.02% (inactive). Turning to `COc1cc(/C=N/NC(=O)c2ccc(N3CCCC3=O)cc2)ccc1O`, the inhibition is 13.5% (inactive). Consider `CCOC(=O)C1CCN(C(=O)C2CCCN(S(=O)(=O)c3ccc(OC)c(Cl)c3)C2)CC1` (centres undefined), for which the inhibition is -9.18% (inactive). In the case of `Cc1ccc(NC(=O)CCC(=O)N2CCC(c3ccccc3)=N2)cc1S(=O)(=O)N1CCCCC1`, the inhibition is -15.3% (inactive). Turning to `Cn1ccs/c1=N\S(=O)(=O)c1ccc(C(C)(C)C)cc1`, the inhibition was 26.8% (inactive). With `Cc1ccc(-c2csc(-c3cc(C)on3)n2)cc1`, the inhibition is 11.2% (inactive). The figure for `Cc1cc([N+](=O)[O-])nn1CCCC(=O)Nc1cccnc1Cl` is 16.8% (inactive). Regarding `O=C(CN1C(=O)c2ccccc2S1(=O)=O)NC1CCCCC1`, the inhibition is 7.88% (inactive). As to `N/C(=N\OC(=O)CCC1CCCCC1)c1ccccn1`, the inhibition is 47.6% (active).

`COc1ccccc1N(CCOc1ccccc1)S(=O)(=O)c1ccccc1`: the inhibition is 7.59% (inactive). For the molecule `COC(=O)c1sccc1NC(=O)COc1ccc(Cl)cc1`, the inhibition is 7.8% (inactive). On to `COc1ccc(CNC(=O)[C@@H]2CC=C[C@@H]3CCN(C4CC4)C(=O)[C@@H]32)cc1`, for which the inhibition is 6.25% (inactive). Regarding `Cc1ccccc1NCC(=O)N/N=C\c1ccc([N+](=O)[O-])s1`, the inhibition was 53.3% (active). Consider `NS(=O)(=O)c1cc2c(cc1Cl)NC(C(Cl)Cl)NS2(=O)=O` (centres undefined), for which the inhibition was 0.045% (inactive). For `COC(=O)c1c(-c2ccsc2)oc2ccc(-c3cc(OC)c(OC)c(OC)c3)cc12` the value was 28.1% (inactive).

For `Cc1ccc(NC(=O)CN2CCC3(O)CCCCC3C2c2ccc3c(c2)OCO3)c(C)c1` (centres undefined), the inhibition is 45.2% (active). Turning to `CC(C)c1ccc(/C=C2\NC(=O)NC2=O)cc1`, the inhibition was 10.2% (inactive). As to `O=C(CNC(=O)c1ccccc1)NCC(=O)OCc1ccc(Cl)cc1`, the inhibition was -23.2% (inactive). For the molecule `COc1cc(C(c2c(NC(=O)c3ccco3)sc(C)c2C)N2CCOCC2)cc(OC)c1OC` (centres undefined), the inhibition is 20.7% (inactive). As to `Cc1ccc(CC(=O)Nc2cccc(C#N)c2)cc1`, the inhibition was 22.1% (inactive). In the case of `CC(C)CC(=O)N/C(N)=N/c1nc2ccccc2s1`, the inhibition was 19.6% (inactive).

As to `O=C(NCC1CCCO1)C1CCN(C2CCN(C(=O)C3CCCCC3)CC2)CC1` (centres undefined), the inhibition was -2.3% (inactive). `NS(=O)(=O)c1ccc(NC(=S)NC(=O)c2cccc(Br)c2)cc1`: the inhibition was 23.9% (inactive). Regarding `O=C(Nc1nnc(CCOCCOCCc2nnc(NC(=O)c3ccco3)s2)s1)c1ccco1`, the inhibition was -13% (inactive). Turning to `Brc1ccc(C2=CC(c3ccco3)n3ncnc3N2)cc1` (centres undefined), the inhibition is 48.2% (active). Turning to `CSc1ccc(CN2C(=O)NC3(CCCCCC3)C2=O)cc1`, the inhibition is 23.7% (inactive). Regarding `S=C(NCc1cccnc1)Nc1ccc(Cl)cc1Cl`, the inhibition was 15% (inactive).

As for `Nc1ccc(-c2nnc(-c3ccccc3)o2)cc1`, the inhibition is -11.5% (inactive). As for `CCCCCCCCCCCCCCCC(=O)OC/C=C(C)/C=C/C=C(C)/C=C/C1=C(C)CCCC1(C)C`, the inhibition is 40.7% (active).

Take `Cc1ccccc1/C=C\c1nc(O)c([N+](=O)[O-])c(=O)[nH]1`: the inhibition was -8.34% (inactive). Take `CCN(CC)S(=O)(=O)c1cc(C(=O)Nc2cc(S(=O)(=O)N3CCOCC3)ccc2N2CCCC2)ccc1F`: the inhibition is 3.43% (inactive). With `O=C1CSC2=NCN(c3ccccc3)CN12`, the inhibition was -4.56% (inactive). Take `CCOc1ccc(C(c2c(C)[nH][nH]c2=O)c2c(C)[nH][nH]c2=O)cc1OCC`: the inhibition was 45.9% (active). The figure for `O=C(CCl)Nc1cccc(CP(=O)(c2ccccc2)c2ccccc2)c1` is 9.52% (inactive); for `CCc1nnc(NC(=O)CSc2nnc(-c3ccncc3)n2Cc2ccccc2)s1` it is 10.1% (inactive); for `COc1ccc(C(C)=O)cc1COc1ccc(Cl)c(C)c1` it is 3.35% (inactive). As to `CCOc1ccccc1-n1c(SCC(=O)NCc2ccco2)nnc1-c1ccncc1`, the inhibition was 8.51% (inactive).

For `Cc1oc2cc([N+](=O)[O-])c(O)c([N+](=O)[O-])c2c1C(=O)c1ccc(Br)cc1`, the inhibition was 25% (inactive). Regarding `O=c1[nH]c2ccccc2s1`, the inhibition is 8.84% (inactive). For `Cc1ccc2c(N)c(C(=O)c3ccccc3)sc2n1` the value was 41.9% (active); for `Cc1ccc(Nc2c(F)c(F)c(F)c(F)c2C(=O)O)c(C)c1`, -6.12% (inactive); for `CC(=O)Nc1ccc(S(=O)(=O)Nc2ccc(N3CCCCC3)cc2)cc1`, 3.03% (inactive). The figure for `CCCc1[nH]nc2c1C(c1ccc(Br)s1)C(C#N)=C(N)O2` (centres undefined) is 83% (active); for `O=C1NC[C@@H](c2ccccc2)OC(=O)[C@H](Cc2ccc(F)cc2)CC/C=C/C[C@H]1CC(=O)N(CCO)Cc1ccccc1` it is 3% (inactive). For `CCCCN(C)CCNC(=O)C1CCCN(S(=O)(=O)c2cccc3nsnc23)C1` (centres undefined) the value was 8.01% (inactive); for `CCCCOc1ccc(C(=O)NCC(=O)OCC(=O)N2CCN(S(=O)(=O)c3ccc(C)cc3C)CC2)cc1`, 15.7% (inactive); for `Cc1sc2c(c1C)c(=O)n(-c1ccccc1)c1nncn21`, 20.4% (inactive).

For `Cn1c(CN2CCOCC2)nc2cc(NC(=O)c3ccc(Cl)cc3)ccc21`, the inhibition was 15.9% (inactive).

In the case of `COc1ccccc1CNC(=O)CCCN1C(=O)NC2(CCCC2)C1=O`, the inhibition is 6.1% (inactive). The figure for `Cc1ccc(Oc2ccc3c(c2)C(=O)N(c2cccc4cccnc24)C3=O)cc1` is 18.3% (inactive). With `Cc1ccccc1Nc1nc(-c2cccnc2)cs1`, the inhibition is -3.25% (inactive).
